# How the values were obtained:
# Test in all cases: PBM; 200 nM protein, PBS
# Conditions in all cases: dsDNA, one strand shown
# [1] = target: HOXB9 (Homo sapiens, UniProt P17482 171-250, T197M)
# [2] = target: HOXC10 (Homo sapiens, UniProt Q9NYD6 254-340)
# [3] = target: ALX4 (Homo sapiens, UniProt Q9H161 200-286, Q225E)
# [4] = target: HOXB9 (Homo sapiens, UniProt P17482 171-250)
# [5] = target: HOXD13 (Homo sapiens, UniProt P35453 263-343, T313R)
# [6] = target: HOXD13 (Homo sapiens, UniProt P35453 263-343)
# Sequence of HOXD13 (Homo sapiens, UniProt P35453 263-343) (P35453 263-343): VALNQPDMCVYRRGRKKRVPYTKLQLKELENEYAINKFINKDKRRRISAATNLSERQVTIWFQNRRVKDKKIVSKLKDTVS
# [7] = target: HOXC10 (Homo sapiens, UniProt Q9NYD6 254-340, K271E)
# Sequence of HOXC10 (Homo sapiens, UniProt Q9NYD6 254-340, K271E) (Q9NYD6 254-340 K271E): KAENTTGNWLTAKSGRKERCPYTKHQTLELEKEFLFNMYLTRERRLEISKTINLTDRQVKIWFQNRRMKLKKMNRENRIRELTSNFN
# [8] = target: HOXD13 (Homo sapiens, UniProt P35453 263-343, T313A)
# Sequence of HOXD13 (Homo sapiens, UniProt P35453 263-343, T313A) (P35453 263-343 T313A): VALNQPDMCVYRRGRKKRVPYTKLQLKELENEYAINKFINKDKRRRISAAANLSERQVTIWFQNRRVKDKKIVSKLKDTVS
# [9] = target: HOXB9 (Homo sapiens, UniProt P17482 171-250, R186Q)
# Sequence of HOXB9 (Homo sapiens, UniProt P17482 171-250, R186Q) (P17482 171-250 R186Q): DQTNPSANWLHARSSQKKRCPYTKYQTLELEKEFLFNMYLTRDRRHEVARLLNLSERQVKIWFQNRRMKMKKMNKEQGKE
# [10] = target: HOXC9 (Homo sapiens, UniProt P31274 178-260, R222W)
# Sequence of HOXC9 (P31274 178-260 R222W): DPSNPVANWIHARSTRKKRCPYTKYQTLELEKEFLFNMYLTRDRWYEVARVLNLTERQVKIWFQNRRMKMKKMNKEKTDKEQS
# [11] = target: ALX4 (Homo sapiens, UniProt Q9H161 200-286)
# Sequence of ALX4 (Homo sapiens, UniProt Q9H161 200-286) (Q9H161 200-286): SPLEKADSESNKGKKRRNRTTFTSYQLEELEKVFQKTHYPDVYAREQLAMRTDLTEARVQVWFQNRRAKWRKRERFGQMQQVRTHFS
# [12] = target: HOXB6 (Homo sapiens, UniProt P17509 132-218, K202E)
# Sequence of HOXB6 (Homo sapiens, UniProt P17509 132-218, K202E) (P17509 132-218 K202E): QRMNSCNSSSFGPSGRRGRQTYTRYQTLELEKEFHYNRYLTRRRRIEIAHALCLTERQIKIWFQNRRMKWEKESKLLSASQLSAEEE
# [13] = target: PROP1 (Homo sapiens, UniProt O75360 56-141)
# Sequence of PROP1 (Homo sapiens, UniProt O75360 56-141) (O75360 56-141): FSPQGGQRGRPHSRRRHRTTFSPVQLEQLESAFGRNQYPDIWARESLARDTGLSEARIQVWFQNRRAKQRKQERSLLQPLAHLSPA
# [14] = target: PROP1 (Homo sapiens, UniProt O75360 56-141, R99H)
# Sequence of PROP1 (Homo sapiens, UniProt O75360 56-141, R99H) (O75360 56-141 R99H): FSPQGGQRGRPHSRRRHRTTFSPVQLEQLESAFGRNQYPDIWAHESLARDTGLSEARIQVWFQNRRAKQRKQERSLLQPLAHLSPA
# [15] = target: PROP1 (Homo sapiens, UniProt O75360 56-141, F88S)
# Sequence of PROP1 (Homo sapiens, UniProt O75360 56-141, F88S) (O75360 56-141 F88S): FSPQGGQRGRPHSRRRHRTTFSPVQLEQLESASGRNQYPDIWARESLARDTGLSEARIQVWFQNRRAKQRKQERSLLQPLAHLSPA
# [16] = target: HOXB6 (Homo sapiens, UniProt P17509 132-218)
# Sequence of HOXB6 (Homo sapiens, UniProt P17509 132-218) (P17509 132-218): as the sequence (P17509 132-218 K202E) above, with E71K counted along it
# [17] = target: HOXA7 (Homo sapiens, UniProt P31268 116-202)
# Sequence of HOXA7 (Homo sapiens, UniProt P31268 116-202) (P31268 116-202): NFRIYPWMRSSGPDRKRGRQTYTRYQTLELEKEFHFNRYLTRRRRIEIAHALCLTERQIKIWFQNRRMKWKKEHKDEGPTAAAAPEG
# [18] = target: PRRX1 (Homo sapiens, UniProt P54821 80-166, F113S)
# Sequence of PRRX1 (P54821 80-166 F113S): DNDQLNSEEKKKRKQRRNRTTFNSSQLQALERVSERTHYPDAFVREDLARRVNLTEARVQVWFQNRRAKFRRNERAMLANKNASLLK
# [19] = target: HOXA4 (Homo sapiens, UniProt Q00056 201-287, R217L)
# Sequence of HOXA4 (Homo sapiens, UniProt Q00056 201-287, R217L) (Q00056 201-287 R217L): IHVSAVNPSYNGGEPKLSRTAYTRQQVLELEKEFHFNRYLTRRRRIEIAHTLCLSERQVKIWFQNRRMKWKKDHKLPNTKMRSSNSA
# [20] = target: MSX2 (Homo sapiens, UniProt P35548 130-214, R199I)
# Sequence of MSX2 (P35548 130-214 R199I): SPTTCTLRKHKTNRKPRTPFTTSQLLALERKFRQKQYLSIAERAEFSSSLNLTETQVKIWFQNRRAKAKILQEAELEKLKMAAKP
# [21] = target: HOXA7 (Homo sapiens, UniProt P31268 116-202, W177C)
# Sequence of HOXA7 (Homo sapiens, UniProt P31268 116-202, W177C) (P31268 116-202 W177C): as the sequence (P31268 116-202) above, with W62C counted along it
# [22] = target: HOXA4 (Homo sapiens, UniProt Q00056 201-287, W262F)
# Sequence of HOXA4 (Homo sapiens, UniProt Q00056 201-287, W262F) (Q00056 201-287 W262F): as the sequence (Q00056 201-287 R217L) above, with L17R, W62F counted along it
# Sequence of HOXB9 (Homo sapiens, UniProt P17482 171-250, T197M) (P17482 171-250 T197M): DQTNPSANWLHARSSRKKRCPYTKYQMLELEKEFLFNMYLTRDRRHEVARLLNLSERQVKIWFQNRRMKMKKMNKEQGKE
# Sequence of HOXB9 (Homo sapiens, UniProt P17482 171-250) (P17482 171-250): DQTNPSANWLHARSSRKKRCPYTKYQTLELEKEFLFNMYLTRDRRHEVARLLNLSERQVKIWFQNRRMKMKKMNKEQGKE
# Sequence of ALX4 (Homo sapiens, UniProt Q9H161 200-286, Q225E) (Q9H161 200-286 Q225E): as the sequence (Q9H161 200-286) above, with Q26E counted along it
# Sequence of HOXC10 (Homo sapiens, UniProt Q9NYD6 254-340) (Q9NYD6 254-340): as the sequence (Q9NYD6 254-340 K271E) above, with E18K counted along it
# Sequence of HOXD13 (Homo sapiens, UniProt P35453 263-343, T313R) (P35453 263-343 T313R): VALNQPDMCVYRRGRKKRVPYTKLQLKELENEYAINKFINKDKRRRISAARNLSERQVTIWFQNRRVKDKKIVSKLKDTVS
sequence,measurement,setting,value
AATAAAAC,binding signal,[1],"9.76 upbm affinity estimate (log intensity, higher = more binding, comparable within an allelic series)"
same,binding signal,[2],"12.3 upbm affinity estimate (log intensity, higher = more binding, comparable within an allelic series)"
same,binding signal,[3],"10.6 upbm affinity estimate (log intensity, higher = more binding, comparable within an allelic series)"
same,binding signal,[4],"11.8 upbm affinity estimate (log intensity, higher = more binding, comparable within an allelic series)"
same,binding signal,[5],"10.9 upbm affinity estimate (log intensity, higher = more binding, comparable within an allelic series)"
same,binding signal,[6],"11.9 upbm affinity estimate (log intensity, higher = more binding, comparable within an allelic series)"
same,binding signal,[7],"11.7 upbm affinity estimate (log intensity, higher = more binding, comparable within an allelic series)"
same,binding signal,[8],"11.6 upbm affinity estimate (log intensity, higher = more binding, comparable within an allelic series)"
same,binding signal,[9],"11.5 upbm affinity estimate (log intensity, higher = more binding, comparable within an allelic series)"
same,binding signal,[10],"11.2 upbm affinity estimate (log intensity, higher = more binding, comparable within an allelic series)"
TCCCGGGA,binding signal,[1],"8.9 upbm affinity estimate (log intensity, higher = more binding, comparable within an allelic series)"
same,binding signal,[11],"8.7 upbm affinity estimate (log intensity, higher = more binding, comparable within an allelic series)"
same,binding signal,[3],"8.23 upbm affinity estimate (log intensity, higher = more binding, comparable within an allelic series)"
same,binding signal,[4],"8.93 upbm affinity estimate (log intensity, higher = more binding, comparable within an allelic series)"
same,binding signal,[9],"8.89 upbm affinity estimate (log intensity, higher = more binding, comparable within an allelic series)"
GGTGGAGA,binding signal,[1],"8.58 upbm affinity estimate (log intensity, higher = more binding, comparable within an allelic series)"
same,binding signal,[12],"9.03 upbm affinity estimate (log intensity, higher = more binding, comparable within an allelic series)"
same,binding signal,[4],"8.51 upbm affinity estimate (log intensity, higher = more binding, comparable within an allelic series)"
same,binding signal,[13],"6.89 upbm affinity estimate (log intensity, higher = more binding, comparable within an allelic series)"
same,binding signal,[14],"6.82 upbm affinity estimate (log intensity, higher = more binding, comparable within an allelic series)"
same,binding signal,[9],"8.56 upbm affinity estimate (log intensity, higher = more binding, comparable within an allelic series)"
same,binding signal,[15],"6.65 upbm affinity estimate (log intensity, higher = more binding, comparable within an allelic series)"
same,binding signal,[16],"9.09 upbm affinity estimate (log intensity, higher = more binding, comparable within an allelic series)"
AATTACCA,binding signal,[1],"10.1 upbm affinity estimate (log intensity, higher = more binding, comparable within an allelic series)"
same,binding signal,[17],"11.2 upbm affinity estimate (log intensity, higher = more binding, comparable within an allelic series)"
same,binding signal,[18],"11.1 upbm affinity estimate (log intensity, higher = more binding, comparable within an allelic series)"
same,binding signal,[12],"9.98 upbm affinity estimate (log intensity, higher = more binding, comparable within an allelic series)"
same,binding signal,[19],"11.9 upbm affinity estimate (log intensity, higher = more binding, comparable within an allelic series)"
same,binding signal,[20],"12.2 upbm affinity estimate (log intensity, higher = more binding, comparable within an allelic series)"
same,binding signal,[21],"8.87 upbm affinity estimate (log intensity, higher = more binding, comparable within an allelic series)"
same,binding signal,[22],"11.4 upbm affinity estimate (log intensity, higher = more binding, comparable within an allelic series)"
same,binding signal,[16],"11.7 upbm affinity estimate (log intensity, higher = more binding, comparable within an allelic series)"

# — publication PMC11006913
